# Experimental data published in paper PMC7862700, “An all-to-all approach to the identification of sequence-specific readers for epigenetic DNA modifications on cytosine”.
# Assays:
# Assay in all cases: DAPPL (digital affinity profiling via proximity ligation, sequencing); 10 mM Tris-HCl pH 7.5, 50 mM NaCl, 1 mM DTT, 4% glycerol, room temperature, 30 min; GST-TFs on glutathione beads, 16-mer random dsDNA library, 0.1% formaldehyde crosslink after washing; high values mean tight binding
# Conditions in all cases: protein: recombinant; tags: N-terminal GST; dsDNA, one strand shown
# ELK4 = biological target: T1, ELK4 (Homo sapiens, UniProt P28324-2 1-405)
# T1 sequence: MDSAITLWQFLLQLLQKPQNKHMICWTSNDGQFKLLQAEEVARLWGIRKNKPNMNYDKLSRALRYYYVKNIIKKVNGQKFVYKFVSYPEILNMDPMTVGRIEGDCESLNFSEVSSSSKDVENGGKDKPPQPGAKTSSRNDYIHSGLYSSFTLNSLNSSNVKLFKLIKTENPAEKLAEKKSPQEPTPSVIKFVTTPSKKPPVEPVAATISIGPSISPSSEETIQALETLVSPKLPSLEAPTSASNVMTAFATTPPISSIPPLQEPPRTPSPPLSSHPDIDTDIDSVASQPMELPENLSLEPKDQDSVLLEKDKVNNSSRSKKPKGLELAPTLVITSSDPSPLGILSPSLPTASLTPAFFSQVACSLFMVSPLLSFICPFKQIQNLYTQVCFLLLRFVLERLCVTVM
# Summary of the method: (§1)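 Yeast served to express human transcription factors as GST fusions, which were then captured on glutathione beads and labelled with DNA barcodes. Pooled with a tag-only sample, they were incubated with 200 nmole of a 16-mer random double-stranded DNA library for 30 min at room temperature in Tris/NaCl/DTT/glycerol buffer, washed, crosslinked with 0.1% formaldehyde, ligated by proximity, amplified by PCR and sequenced. Dividing each hexamer's read frequency for a factor by its frequency for the tag-only sample gives the binding signal.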
# ETV2 = biological target: T2, ETV2 (Homo sapiens, UniProt O00321 1-342)
# T2 sequence: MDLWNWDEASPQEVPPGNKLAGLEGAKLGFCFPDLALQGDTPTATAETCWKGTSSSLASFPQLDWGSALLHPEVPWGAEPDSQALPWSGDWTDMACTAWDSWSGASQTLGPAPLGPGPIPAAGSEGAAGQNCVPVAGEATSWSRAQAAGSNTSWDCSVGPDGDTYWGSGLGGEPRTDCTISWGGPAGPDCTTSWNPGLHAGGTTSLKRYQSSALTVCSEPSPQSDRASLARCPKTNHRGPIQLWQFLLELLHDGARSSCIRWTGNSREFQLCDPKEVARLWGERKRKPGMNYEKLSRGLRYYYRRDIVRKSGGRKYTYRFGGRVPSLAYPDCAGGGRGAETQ
# Summary of the method: as §1
# ETV1 = ETV1 (Homo sapiens, UniProt P50549 1-477)
# Chain of ETV1 (P50549 whole entry): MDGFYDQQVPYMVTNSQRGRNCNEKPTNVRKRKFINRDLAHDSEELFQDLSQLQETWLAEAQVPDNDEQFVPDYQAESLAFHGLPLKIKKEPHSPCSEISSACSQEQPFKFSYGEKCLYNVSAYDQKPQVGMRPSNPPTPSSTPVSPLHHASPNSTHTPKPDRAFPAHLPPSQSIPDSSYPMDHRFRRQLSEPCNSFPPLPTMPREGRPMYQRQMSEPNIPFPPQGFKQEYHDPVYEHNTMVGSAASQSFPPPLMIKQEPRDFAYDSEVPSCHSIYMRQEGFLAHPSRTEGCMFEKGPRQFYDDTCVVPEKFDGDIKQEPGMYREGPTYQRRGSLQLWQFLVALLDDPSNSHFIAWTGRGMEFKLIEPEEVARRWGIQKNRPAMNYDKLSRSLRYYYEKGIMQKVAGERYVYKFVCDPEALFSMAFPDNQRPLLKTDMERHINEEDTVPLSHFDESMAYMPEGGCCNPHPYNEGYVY
# Summary of the method: as §1
# ERF = biological target: T3, ERF (Homo sapiens, UniProt P50548 1-548)
# T3 sequence: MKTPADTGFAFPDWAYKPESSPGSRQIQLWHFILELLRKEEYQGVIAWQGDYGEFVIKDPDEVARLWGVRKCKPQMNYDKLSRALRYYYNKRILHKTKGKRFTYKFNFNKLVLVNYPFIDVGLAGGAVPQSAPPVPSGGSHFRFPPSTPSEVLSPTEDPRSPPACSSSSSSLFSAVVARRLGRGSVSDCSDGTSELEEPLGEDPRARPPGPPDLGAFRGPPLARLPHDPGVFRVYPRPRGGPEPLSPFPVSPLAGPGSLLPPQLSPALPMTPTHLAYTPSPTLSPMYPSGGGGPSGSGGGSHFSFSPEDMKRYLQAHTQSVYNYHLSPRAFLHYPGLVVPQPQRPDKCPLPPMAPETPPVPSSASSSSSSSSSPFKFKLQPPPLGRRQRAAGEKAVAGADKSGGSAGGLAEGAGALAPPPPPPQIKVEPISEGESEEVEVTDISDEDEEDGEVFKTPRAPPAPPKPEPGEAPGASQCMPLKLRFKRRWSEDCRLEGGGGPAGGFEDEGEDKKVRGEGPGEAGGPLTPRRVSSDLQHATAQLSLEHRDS
# Summary of the method: as §1
# ETV3L = biological target: T4, ETV3L (Homo sapiens, UniProt Q6ZN32 1-361)
# T4 sequence: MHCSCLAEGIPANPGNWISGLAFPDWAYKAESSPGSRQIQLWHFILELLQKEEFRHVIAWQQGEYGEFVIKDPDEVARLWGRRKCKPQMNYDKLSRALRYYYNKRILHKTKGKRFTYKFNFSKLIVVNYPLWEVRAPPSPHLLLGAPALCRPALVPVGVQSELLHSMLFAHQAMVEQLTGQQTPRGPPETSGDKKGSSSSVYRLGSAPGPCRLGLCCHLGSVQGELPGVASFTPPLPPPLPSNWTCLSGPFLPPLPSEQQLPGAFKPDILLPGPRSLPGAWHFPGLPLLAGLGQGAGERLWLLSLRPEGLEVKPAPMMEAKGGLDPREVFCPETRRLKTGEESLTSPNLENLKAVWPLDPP
# Summary of the method: as §1
# ETS2 = biological target: T5, ETS2 (Homo sapiens, UniProt P15036 1-469)
# T5 sequence: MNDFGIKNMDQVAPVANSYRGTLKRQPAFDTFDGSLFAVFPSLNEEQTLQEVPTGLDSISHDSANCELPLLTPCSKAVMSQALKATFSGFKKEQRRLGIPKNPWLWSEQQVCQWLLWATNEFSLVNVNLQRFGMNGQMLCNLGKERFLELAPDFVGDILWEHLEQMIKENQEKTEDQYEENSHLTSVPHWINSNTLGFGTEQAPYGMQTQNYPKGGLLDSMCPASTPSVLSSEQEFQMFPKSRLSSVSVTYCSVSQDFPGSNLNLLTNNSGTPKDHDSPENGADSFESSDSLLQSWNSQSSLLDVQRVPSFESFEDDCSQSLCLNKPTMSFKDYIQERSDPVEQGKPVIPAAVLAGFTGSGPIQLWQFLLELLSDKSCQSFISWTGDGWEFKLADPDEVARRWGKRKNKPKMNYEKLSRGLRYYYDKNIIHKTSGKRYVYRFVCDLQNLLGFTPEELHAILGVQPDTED
# Summary of the method: as §1
# SPDEF = biological target: T6, SPDEF (Homo sapiens, UniProt O95238 1-335)
# T6 sequence: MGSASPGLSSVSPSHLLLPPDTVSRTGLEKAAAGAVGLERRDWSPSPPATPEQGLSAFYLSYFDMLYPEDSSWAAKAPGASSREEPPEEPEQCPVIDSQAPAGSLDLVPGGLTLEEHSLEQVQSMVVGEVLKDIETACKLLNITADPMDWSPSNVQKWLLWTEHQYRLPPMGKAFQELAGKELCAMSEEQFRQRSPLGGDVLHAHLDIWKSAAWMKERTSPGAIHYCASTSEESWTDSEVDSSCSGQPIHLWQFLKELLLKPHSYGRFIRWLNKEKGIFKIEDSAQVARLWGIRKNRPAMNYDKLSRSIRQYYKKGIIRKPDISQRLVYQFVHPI
# Summary of the method: as §1
# ETV7 = biological target: T7, ETV7 (Homo sapiens, UniProt Q9Y603 1-341)
# T7 sequence: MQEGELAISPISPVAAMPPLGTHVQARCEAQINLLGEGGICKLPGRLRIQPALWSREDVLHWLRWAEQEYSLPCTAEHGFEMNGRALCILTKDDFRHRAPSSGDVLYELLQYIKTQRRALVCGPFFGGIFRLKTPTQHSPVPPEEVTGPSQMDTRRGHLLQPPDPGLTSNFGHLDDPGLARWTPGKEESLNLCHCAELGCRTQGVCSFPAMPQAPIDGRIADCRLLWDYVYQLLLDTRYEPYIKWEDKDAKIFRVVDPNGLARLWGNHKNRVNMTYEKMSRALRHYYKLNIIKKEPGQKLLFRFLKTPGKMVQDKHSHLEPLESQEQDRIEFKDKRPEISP
# Summary of the method: as §1
# ETV3 = biological target: T8, ETV3 (Homo sapiens, UniProt P41162-2 1-143)
# T8 sequence: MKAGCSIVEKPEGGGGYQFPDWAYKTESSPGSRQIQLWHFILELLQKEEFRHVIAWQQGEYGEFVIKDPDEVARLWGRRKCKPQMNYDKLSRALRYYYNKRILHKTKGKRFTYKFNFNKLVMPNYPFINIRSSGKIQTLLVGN
# Summary of the method: as §1
# ETV6 = ETV6 (Homo sapiens, UniProt P41212 1-452)
# Chain of ETV6 (P41212 whole entry): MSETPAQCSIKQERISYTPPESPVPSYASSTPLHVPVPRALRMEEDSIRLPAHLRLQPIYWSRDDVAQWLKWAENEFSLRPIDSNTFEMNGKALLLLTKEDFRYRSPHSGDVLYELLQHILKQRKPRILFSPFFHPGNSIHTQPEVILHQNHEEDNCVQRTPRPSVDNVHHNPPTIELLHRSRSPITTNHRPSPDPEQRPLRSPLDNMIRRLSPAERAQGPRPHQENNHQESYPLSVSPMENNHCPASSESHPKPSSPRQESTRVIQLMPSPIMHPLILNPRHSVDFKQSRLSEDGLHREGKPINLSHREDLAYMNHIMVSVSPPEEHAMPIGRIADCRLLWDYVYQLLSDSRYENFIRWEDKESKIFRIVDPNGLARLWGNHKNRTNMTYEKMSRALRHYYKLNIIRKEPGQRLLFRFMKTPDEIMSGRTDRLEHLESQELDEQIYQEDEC
# Summary of the method: as §1
sequence,measurement,setting,value
TGCCCA,binding signal,ELK4,"1.25 fold enrichment (6-mer frequency, TF over GST control)"
same,binding signal,ETV2,"1.1 fold enrichment (6-mer frequency, TF over GST control)"
same,binding signal,ETV1,"1.03 fold enrichment (6-mer frequency, TF over GST control)"
same,binding signal,ERF,"1.12 fold enrichment (6-mer frequency, TF over GST control)"
same,binding signal,ETV3L,"1.12 fold enrichment (6-mer frequency, TF over GST control)"
same,binding signal,ETS2,"1.12 fold enrichment (6-mer frequency, TF over GST control)"
same,binding signal,SPDEF,"1.12 fold enrichment (6-mer frequency, TF over GST control)"
same,binding signal,ETV7,"1.23 fold enrichment (6-mer frequency, TF over GST control)"
same,binding signal,ETV3,"1.15 fold enrichment (6-mer frequency, TF over GST control)"
same,binding signal,ETV6,"1.14 fold enrichment (6-mer frequency, TF over GST control)"
